Data from PubChem BioAssay AID720676 (National Center for Advancing Translational Sciences (NCATS), 2013).
Results filed as inconclusive are left out. Active and inactive are the calls of the source. The call rests on the fitted dose curve; in most records, active means well fitted curve in the direction sought with a large enough effect; inconclusive means small, poorly fitted or top-dose-only effect, or another doubt; inactive means no such curve, though single readings can be large or run the other way.

Assay: qHTS of small molecules that selectively kill Giardia lamblia: GS isolate Assay for SAR
Details: Giardia lamblia GS isolate viability; series mostly up to 38.3 µM; activity change, negative = inhibition: at the top concentration
Source text: Giardia lamblia is a human pathogen afflicting impoverished nations, and the most common cause of outbreaks of diarrhea in the United States. Giardia has been classified by the CDC as a category B bioterrorism organism. The favored anti giardiasis drugs in the US are metronidazole or tinidazole, compounds that have undesirable side effects. Moreover, increasing resistance to these drug regimens and recurrence remains a concern. It is thus clear that alternative drug treatments are needed.
In collaboration with the University of Maryland (College Park), a bioluminescence Giardia viability assay based on the trophozoites' ATP content was developed. This assay is suitable for high throughput screening, and miniaturized the assay for compound screening in 1536-well plates. The Molecular Libraries Small Molecule Repository (MLSMR) was screened against this assay to find compounds that selectively kill Giardia trophozoites (AID 540267). Selected compounds were re-acquired to confirm their trophozoite toxicity activity (AID 588397) and lead chemotypes were identified for medicinal chemistry optimization. The data herein is the result of the first round of SAR for this project. Decrease in luminescence signal indicative of tropozoite growth inhibition (inhibitors) is the desired outcome for this assay.
NIH Chemical Genomics Center [NCGC]
NIH Molecular Libraries Probe Centers Network [MLPCN]
Assay Submitter (PI): Osnat Herzberg, University of Maryland, College Park, MD.
Giardia assay media was dispensed to an assay plate at 2 ul / well volume. Twenty-three nanoliter / well compounds were pinned into the plates using the Kalypsys robotic system. Giardia trophozoites were dispensed into the well at a concentration of 100 cells / well and incubated anaerobically at 37C for 48 hours. After compound incubation, 4 ul/ well ATPLite 1-Step luminescence assay detection reagent was and the plates were incubated at room temperature. After 30 min of incubation with the detection reagent, luminescence signal was obtained using the PerkinElmer ViewLux plate reader. Data was then processed and normalized to both positive and negative controls. Biosafety level 2 laboratory practices were observed throughout the duration of this screen.
In the case of `COc1cccc(NC(=S)N2CCN(c3cc(Cl)cc(Cl)c3)CC2)n1`, the “activity change, negative = inhibition” value is reported as 11.5% (inactive).
In the case of `Cc1ccnc(NC(=S)N2CCN(c3cccc(C(F)(F)F)c3)CC2)c1`, the “activity change, negative = inhibition” value is reported as -32.4% [at 37.9 µM] (inactive).
For `Cc1cc(C)nc(NC(=S)N2CCN(c3ccc(Cl)cc3C(F)(F)F)CC2)c1`, the “activity change, negative = inhibition” value was -7.54% [at 37.9 µM] (inactive).
With `Cc1ccnc(N=C(N)N2CCN(c3cccc(C(F)(F)F)c3)CC2)c1` the “activity change, negative = inhibition” value was -7.19% [at 37.9 µM] (inactive).
In the case of `Cc1cc(C)nc(NC(=S)N2CCN(c3ccc([N+](=O)[O-])cc3Cl)CC2)c1`, the “activity change, negative = inhibition” value is reported as -33.6% (inactive).
In the case of `Cc1nc(CN(C)c2ncnc3ccc(-c4ccc5[nH]ncc5c4)cc23)cs1`, the “activity change, negative = inhibition” value is reported as -56.4% (inactive).
In the case of `Cc1ccnc(NC(=S)N2CCCc3ccc(C(F)(F)F)cc32)c1`, the “activity change, negative = inhibition” value is reported as 25.8% [at 37.9 µM] (inactive).
In the case of `COc1ccnc(NC(=S)N2CCN(c3ccc(Cl)cc3Cl)CC2)c1`, the “activity change, negative = inhibition” value is reported as -24.1% (inactive).
In the case of `FC(F)(F)c1cccc(N2CCN(C(=S)Nc3cc(C(F)(F)F)ccn3)CC2)c1`, the “activity change, negative = inhibition” value is reported as 20.9% (inactive).
For `Cc1ccnc(NC(=S)N2CCCN(c3cccc(C(F)(F)F)c3)CC2)c1`, the “activity change, negative = inhibition” value was -22.1% (inactive).
With `Cc1cc(C)nc(NC(=S)N2CC3CN(c4ccc(Cl)cc4C(F)(F)F)CC3C2)c1` (stereo unspecified) the “activity change, negative = inhibition” value was -26.8% (inactive).
In the case of `Cc1ccnc(NC(=S)N[C@@H]2CCN(c3cccc(C(F)(F)F)c3)C2)c1`, the “activity change, negative = inhibition” value is reported as 23% (inactive).
For `Cc1cc(C)nc(NC(=S)N2CCN(c3ccc(Cl)c(Cl)c3)CC2)c1`, the “activity change, negative = inhibition” value was -30.3% (inactive).
For `S=C(Nc1cc(Cl)ccn1)N1CCN(c2cccc(Cl)c2Cl)CC1`, the “activity change, negative = inhibition” value was 17% (inactive).
With `CC(Cc1ccccc1)C(=O)Nc1ccc(Cl)cc1C(=O)O` (stereo unspecified) the “activity change, negative = inhibition” value was -4.47% (inactive).
For `COc1cccc(NC(=S)N2CCN(c3ccc(Cl)c(Cl)c3)CC2)n1`, the “activity change, negative = inhibition” value was 14.5% (inactive).
In the case of `Cc1ccnc(NC(=S)Nc2cccc(C(F)(F)F)c2)c1`, the “activity change, negative = inhibition” value is reported as 12.3% (inactive).
In the case of `Cc1ccnc(NC(=S)N2CC3CN(c4cccc(C(F)(F)F)c4)CC3C2)c1` (stereo unspecified), the “activity change, negative = inhibition” value is reported as 17.6% (inactive).
With `COc1ccnc(NC(=S)N2CCN(c3ncc(C(F)(F)F)cc3Cl)CC2)c1` the “activity change, negative = inhibition” value was 15.5% [at 37.9 µM] (inactive).
In the case of `FC(F)(F)c1cccc(N2CCN(C(=S)Nc3nccc4ccccc34)CC2)c1`, the outcome is reported as “inactive”.
With `Cc1ccnc(NC(=S)N2CC3CN(c4ncc(C(F)(F)F)cc4Cl)CC3C2)c1` (stereo unspecified) the “activity change, negative = inhibition” value was -29.8% (inactive).
For `FC(F)(F)c1cc(N2CCN(C(=S)Nc3cc(Cl)ccn3)CC2)cc(C(F)(F)F)c1`, the “activity change, negative = inhibition” value was 7.15% (inactive).
For `Cc1cc(C)nc(NC(=S)N2CCN(c3ccc(Cl)cc3Cl)CC2)c1`, the “activity change, negative = inhibition” value was -6.72% [at 37.9 µM] (inactive).
For `COc1ccnc(NC(=S)N2CCN(c3cccc(Cl)c3Cl)CC2)c1`, the “activity change, negative = inhibition” value was -19.6% (inactive).
In the case of `Cc1cc(C)nc(NC(=S)N2CCN(c3ncccc3C#N)CC2)c1`, the “activity change, negative = inhibition” value is reported as 6.52% (inactive).
In the case of `CSC(Cc1ccc(Cl)cc1)C(=O)Nc1ccc(Cl)cc1C(=O)O` (stereo unspecified), the “activity change, negative = inhibition” value is reported as -22.2% (inactive).
